# Measurements from PubChem BioAssay (NCI).
# About 83,000 compounds went through this panel and 20% of them were active in at least one assay; those are over-represented in the sample as a whole.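 Testing used 96-well plates and a 48-hour single-concentration exposure. Example: -40 means 40% of the starting cells died.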 Unmarked numbers belong to inactive results. The source made the active and inactive calls. The calls were made as follows: active = growth percent below 10; inactive = the rest.
# Assays:
# Test in all cases: NCI-60 one-dose screen, 48 h (100 = growth as untreated, 0 = no growth, -100 = all killed)
# Settings in all cases: 10 µM unless noted
# NCI-H23 lung = tested on: NCI-H23 lung
# NCI-H226 lung = tested on: NCI-H226 lung
# NCI-H322M lung = tested on: NCI-H322M lung
# HOP-62 NSCLC = tested on: HOP-62 NSCLC
# NCI-H460 lung = tested on: NCI-H460 lung
# HOP-92 NSCLC = tested on: HOP-92 NSCLC
# NCI-H522 lung = tested on: NCI-H522 lung
# A549/ATCC NSCLC = tested on: A549/ATCC NSCLC
# 786-0 renal = tested on: 786-0 renal
# COLO 205 colon = tested on: COLO 205 colon
# DU-145 prostate = tested on: DU-145 prostate
# K-562 leukemia = tested on: K-562 leukemia
# MALME-3M melanoma = tested on: MALME-3M melanoma
# MDA-MB-231 breast = tested on: MDA-MB-231 breast
# RXF 393 renal = tested on: RXF 393 renal
# SF-268 CNS = tested on: SF-268 CNS
# SF-295 CNS = tested on: SF-295 CNS
# SF-539 CNS = tested on: SF-539 CNS
# UACC-257 melanoma = tested on: UACC-257 melanoma
# M14 melanoma = tested on: M14 melanoma
Compound,growth (NCI-H23 lung) [%],growth (NCI-H226 lung),growth (NCI-H322M lung) [%],growth (HOP-62 NSCLC),growth (NCI-H460 lung),growth (HOP-92 NSCLC),growth (NCI-H522 lung),growth (A549/ATCC NSCLC),growth (786-0 renal),growth (COLO 205 colon),growth (DU-145 prostate),growth (K-562 leukemia),growth (MALME-3M melanoma),growth (MDA-MB-231 breast),growth (RXF 393 renal),growth (SF-268 CNS),growth (SF-295 CNS),growth (SF-539 CNS),growth (UACC-257 melanoma),growth (M14 melanoma)
C=C1C(=O)O[C@H]2[C@H]1CC/C(COC(=O)NCc1c[nH]c3ccc(Br)cc13)=C\CC[C@@]1(C)O[C@@H]21,29.4,4.62% (active),74,58.5%,24.1%,-46.3% (active),-89.9% (active),49.1%,-47.7% (active),-78.2% (active),-88.6% (active),0.98% (active),-45.4% (active),-52.7% (active),-87.7% (active),3.85% (active),60.9%,-36.9% (active),-39.6% (active),-40.8% (active)
N/C(=N\C(N)=N\c1nc2ccccc2s1)c1ccnc(Br)c1,44.5,60.1%,97.4,29.8%,16.4%,47%,9.9% (active),61.3%,32.2%,21.4%,42.7%,14%,64.5%,51.7%,15.7%,50%,5.59% (active),8.41% (active),46.2%,21.5%
COc1ccc(C(=O)CSc2nc(-c3cc(OC)ccc3OC)cc(-c3ccc(Cl)cc3)c2C#N)cc1,44.1,-2.99% (active),67.9,39.9%,25.4%,43.9%,27.6%,56.5%,23.7%,65.2%,65.9%,77.9%,-6.38% (active),33.2%,26.5%,59.2%,18.5%,30.5%,58%,48.6%
O=C(Cc1ccc(/C=C/C(=O)c2nccs2)cc1)Nc1ccccc1,97.3,100%,100,103%,103%,91.3%,78.5%,88.8%,93.8%,122%,105%,23.3%,98.4%,94.8%,103%,95%,97.1%,99.9%,88.6%,93.1%
COc1cc(-c2csc(NC(=O)c3cc(F)cc(C(F)(F)F)c3)n2)cc(OC)c1OC,49.8,27.7%,68,39.3%,19.5%,51.2%,-10.8% (active),64.4%,29.4%,25.5%,14.6%,8.12% (active),40.3%,56.5%,11.8%,42.4%,38.1%,26.8%,58.6%,23.6%
COc1cc(/C=N/NC(=O)c2cnn3c2NC(c2ccccc2)C3)ccc1OCc1ccccc1 (stereo not given),32.8,40.2%,28.6,-1.18% (active),-54% (active),7.9% (active),19.1%,-29.8% (active),0.422% (active),-2.34% (active),6.15% (active),3.64% (active),-20.5% (active),5.81% (active),-4.25% (active),19.6%,-48.3% (active),-52.6% (active),18.5%,14.8%
Cn1nc(CC#N)c2c(=N)n(N)cnc21,104,108%,118,101%,102%,98.8%,110%,113%,123%,105%,106%,103%,118%,96.7%,112%,101%,95%,108%,111%,110%
C=C1C(=O)O[C@H]2[C@H]1CC/C(COC(=O)NCc1c[nH]c3ccc(Cl)cc13)=C\CC[C@@]1(C)O[C@@H]21,34.8,6.61% (active),76.2,60.5%,18%,-35.7% (active),-90.4% (active),55.8%,-61.8% (active),-59.3% (active),-72.2% (active),0.207% (active),-57.1% (active),-70.4% (active),-92.5% (active),-3.81% (active),63.8%,-54.9% (active),19.4%,-53.2% (active)
COc1cc(-c2n/c(=C\c3c(O)[nH]c4ccc(Cl)cc34)cc3c2=Nc2ccccc2-3)ccc1F,17.2,60.5%,66.5,3.23% (active),0.147% (active),-26.3% (active),3.18% (active),-52.2% (active),-56.8% (active),7.9% (active),-36.4% (active),13.4%,-66.4% (active),-7.94% (active),-78.7% (active),-40.1% (active),43.1%,54.6%,58.1%,14%
C/C(=N\NC(=O)CSc1nc2ccccc2c(=O)n1Cc1ccc(S(N)(=O)=O)cc1)c1ccc(F)cc1,105,102%,102,98.8%,103%,124%,18.1%,102%,104%,115%,111%,103%,106%,101%,109%,98.8%,102%,104%,107%,107%
Cc1ccc(-n2cc(-c3ccccc3)c3c2N=NN2CCN=C32)cc1,93.1,82.3%,97.4,97.4%,104%,102%,90.2%,105%,99.3%,120%,113%,87%,104%,85.9%,109%,96.8%,96.5%,101%,113%,104%
CC(Oc1ccc(C(=O)O)cc1C(F)(F)F)c1ccc(Oc2ccccc2)cn1 (stereo not given),98.6,97.6%,99.5,99.1%,104%,97.8%,88.2%,99.9%,99.4%,130%,111%,82.8%,101%,101%,95.8%,94.6%,100%,95.9%,97.7%,103%
COC(=O)/C=C1\S/C(=N\NC(=O)c2cc3ccc2/C=C\c2ccc(cc2)/C=C\3)N(c2ccccc2)C1=O,40.4,73.8%,68.5,3% (active),60.7%,75.3%,41.5%,69.1%,-0.285% (active),47.7%,50.9%,27%,78.8%,32.5%,5.34% (active),72.5%,62.6%,-22.5% (active),69.2%,53.1%
COc1cc2c(c(OC)c1OC)CCC(c1cccc(NC(=O)c3cccc(Br)c3)c1)O2 (stereo not given),95.1,93.7%,98.5,99.8%,100%,94%,81%,81.2%,93.7%,98.3%,91.9%,88%,100%,92.6%,87.6%,87.1%,92.5%,97.7%,81.6%,90.5%
CN1CCN(c2ccc(NC3=C(Cl)C(=O)c4ncccc4C3=O)cc2C(F)(F)F)CC1,58.7,102%,98,114%,101%,-76.4% (active),-49.8% (active),104%,82.6%,-16.7% (active),96.6%,3.72% (active),-92.1% (active),4.49% (active),-71.4% (active),87.7%,106%,104%,-56.8% (active),39.8%
Nc1c(C(=O)Nc2ccnc3ccccc23)sc2nc3c(cc12)CN(Cc1ccccc1)CC3,70.3,53.1%,90.3,111%,87.4%,66.7%,70.1%,85.1%,66.3%,97.3%,85.6%,38.5%,96%,67.7%,96.1%,87.8%,75.2%,99.1%,78.8%,41.9%
